In PMC8384837, “Expanding the binding specificity for RNA recognition by a PUF domain” one finds binding signal data, which are given here for seven sequences.

Common to all, as to assay: yeast three-hybrid, YBZ-1, SC-Leu-His + 0.5 mM 3-AT, 4 days
What all share (settings): tags: N-Gal4 AD-HA kept; label: inside an RPR1-promoter hybrid RNA with tandem MS2 sites; ssRNA

Experiment [1] concerns the target PUM1 PUF domain R8-HFA (Homo sapiens, UniProt Q14671 828-1176, N1122H;Y1123F;Q1126A). The method in brief: (§1)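 Each repeat of the Pumilio-1 PUF domain was randomized at its three base-contacting residues, and these libraries were co-expressed from a centromeric plasmid with matching RNA elements in strain YBZ-1. After four days on SC-Leu (input) or SC-Leu-His + 0.5 mM 3-AT (selection), the repeat regions were PCR-amplified and Illumina-sequenced. The interaction score compares variant frequency between input and selection as a log change, computed in log2 with a pseudocount of 1 for absent variants.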

Experiment [2] addresses PUM1 PUF domain R8-IRK (Homo sapiens, UniProt Q14671 828-1176, N1122I;Y1123R;Q1126K). The essentials:
as §1

The target of experiment [3] is PUM1 PUF domain R8-KHA (Homo sapiens, UniProt Q14671 828-1176, N1122K;Y1123H;Q1126A). The essentials: as §1
Experiment [4] deals with PUM1 PUF domain R5-PRR (Homo sapiens, UniProt Q14671 828-1176, C1007P;Q1011R). The method in brief:
as §1

Experiment [5] concerns the target T1, PUM1 PUF domain R6-EWV (Homo sapiens, UniProt Q14671 828-1176, N1043E;Y1044W;Q1047V).
T1 sequence: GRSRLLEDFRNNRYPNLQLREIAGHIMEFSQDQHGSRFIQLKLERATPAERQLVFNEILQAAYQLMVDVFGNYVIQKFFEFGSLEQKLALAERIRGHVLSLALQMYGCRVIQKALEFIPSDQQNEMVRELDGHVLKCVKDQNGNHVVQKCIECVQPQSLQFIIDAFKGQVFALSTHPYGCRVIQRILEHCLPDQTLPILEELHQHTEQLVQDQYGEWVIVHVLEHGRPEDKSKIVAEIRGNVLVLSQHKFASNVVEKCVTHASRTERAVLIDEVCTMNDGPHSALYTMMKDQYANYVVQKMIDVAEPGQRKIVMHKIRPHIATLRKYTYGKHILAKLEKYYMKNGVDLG
The essentials: as §1

Experiment [6] deals with PUM1 PUF domain R7-DFE (Homo sapiens, UniProt Q14671 828-1176, S1079D;N1080F). The essentials: as §1
Experiment [7] has as its target PUM1 PUF domain R5-RSK (Homo sapiens, UniProt Q14671 828-1176, C1007R;R1008S;Q1011K). The method in brief: as §1
Experiment [8] deals with PUM1 PUF domain R5-QSC (Homo sapiens, UniProt Q14671 828-1176, C1007Q;R1008S;Q1011C). The method in brief: as §1
Experiment [9] deals with PUM1 PUF domain R5-SGC (Homo sapiens, UniProt Q14671 828-1176, C1007S;R1008G;Q1011C). The essentials:
as §1

Experiment [10] has as its target PUM1 PUF domain R3-RRK (Homo sapiens, UniProt Q14671 828-1176, C935R;Q939K). The essentials:
as §1

As for “GGCUAGAACUAGUGGAUCCCCCGGCGCCCGGCGGCUCGAGCCCGGGUAAGCGUAAAUAGUCUGCAUGCCGCCGGGCGCCAUGCCUGCAGGUCGACUCUAGAAAACAUG”, the results for the binding signal in experiment [1] and in [2] were 3.45 log2 enrichment (interaction score) and 2.54 log2 enrichment (interaction score), respectively.
Turning to “GGCUAGAACUAGUGGAUCCCCCGGCGCCCGGCGGCUCGAGCCCGGGUAAGUGUAAAUAGUCUGCAUGCCGCCGGGCGCCAUGCCUGCAGGUCGACUCUAGAAAACAUG”, the binding signal in experiment [3] was 3.55 log2 enrichment (interaction score); in [1], 2.13 log2 enrichment (interaction score); in experiment [4], 2.16 log2 enrichment (interaction score); in experiment [5], 1.65 log2 enrichment (interaction score); in [6] it was 2.67 log2 enrichment (interaction score).
As to “GGCUAGAACUAGUGGAUCCCCCGGCGCCCGGCGGCUCGAGCCCGGGUAAGUGUCAAUAGUCUGCAUGCCGCCGGGCGCCAUGCCUGCAGGUCGACUCUAGAAAACAUG”, the binding signal in [4] was 0.75 log2 enrichment (interaction score); in experiment [7], 3.23 log2 enrichment (interaction score).
As to “GGCUAGAACUAGUGGAUCCCCCGGCGCCCGGCGGCUCGAGCCCGGGUAAGUGUGAAUAGUCUGCAUGCCGCCGGGCGCCAUGCCUGCAGGUCGACUCUAGAAAACAUG”, the values for the binding signal in experiment [4], in [8] and in experiment [9] were 2.13 log2 enrichment (interaction score), 3.71 log2 enrichment (interaction score) and 2.36 log2 enrichment (interaction score), respectively.
For the sequence “GGCUAGAACUAGUGGAUCCCCCGGCGCCCGGCGGCUCGAGCCCGGGUAAGUGUAAUUAGUCUGCAUGCCGCCGGGCGCCAUGCCUGCAGGUCGACUCUAGAAAACAUG”, the binding signal in [10] was 4.07 log2 enrichment (interaction score).
Consider “GGCUAGAACUAGUGGAUCCCCCGGCGCCCGGCGGCUCGAGCCCGGGUAAGUGAAAAUAGUCUGCAUGCCGCCGGGCGCCAUGCCUGCAGGUCGACUCUAGAAAACAUG”, for which, in [5], the binding signal is 3.43 log2 enrichment (interaction score).
For the sequence “GGCUAGAACUAGUGGAUCCCCCGGCGCCCGGCGGCUCGAGCCCGGGUAAGUGUUAAUAGUCUGCAUGCCGCCGGGCGCCAUGCCUGCAGGUCGACUCUAGAAAACAUG”, the binding signal in experiment [4] was 3.23 log2 enrichment (interaction score).
